# Results filed as inconclusive are left out. Where a call stands in place of a potency, no number is given. Activity calls are given as the source filed them. Unless noted, calls come from the whole dose curve; as a rule, active = well fitted inhibition curve with a large enough effect; inconclusive = small, poorly fitted or top-dose-only effect; inactive = flat fitted curve, though single readings scatter.
# Assays:
# [1] = qHTS profiling for inhibitors of Plasmodium falciparum proliferation (AID 504749); note: nearly all actives have a fitted effect of over 60% in size; settings: P. falciparum in erythrocytes, SYBR Green DNA, 72 h
# Method in brief: (§1)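 Each compound contacts P. falciparum-infected red blood cells for 72 h at 37 C; lysis buffer (Tris, EDTA, saponin, Triton X, SYBR Green I) is added and fluorescence measured next morning; values normalized to controls.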
# 3D7 = assay: as above; settings: P. falciparum in erythrocytes, SYBR Green DNA, 72 h; series mostly up to 28.7 µM
# Method in brief: as §1
# 7G8 = assay: as above; settings: P. falciparum in erythrocytes, SYBR Green DNA, 72 h; series mostly up to 28.7 µM
# Method in brief: as §1
# AA1029 = assay: as above; settings: P. falciparum in erythrocytes, SYBR Green DNA, 72 h; series mostly up to 28.7 µM
# Method in brief: as §1
# AS120 = assay: as above; settings: P. falciparum in erythrocytes, SYBR Green DNA, 72 h; series mostly up to 28.7 µM
# Method in brief: as §1
# ATS189 = assay: as above; settings: P. falciparum in erythrocytes, SYBR Green DNA, 72 h; series mostly up to 28.7 µM
# Method in brief: as §1
# ATS95 = assay: as above; settings: P. falciparum in erythrocytes, SYBR Green DNA, 72 h; series mostly up to 28.7 µM
# Method in brief: as §1
# C2A = assay: as above; settings: P. falciparum in erythrocytes, SYBR Green DNA, 72 h; series mostly up to 28.7 µM
# Method in brief: as §1
# CP185 = assay: as above; settings: P. falciparum in erythrocytes, SYBR Green DNA, 72 h; series mostly up to 28.7 µM
# Method in brief: as §1
# CP191 = assay: as above; settings: P. falciparum in erythrocytes, SYBR Green DNA, 72 h; series mostly up to 28.7 µM
# Method in brief: as §1
# CP192 = assay: as above; settings: P. falciparum in erythrocytes, SYBR Green DNA, 72 h; series mostly up to 28.7 µM
# Method in brief: as §1
# CP194 = assay: as above; settings: P. falciparum in erythrocytes, SYBR Green DNA, 72 h; series mostly up to 28.7 µM
# Method in brief: as §1
# CP201 = assay: as above; settings: P. falciparum in erythrocytes, SYBR Green DNA, 72 h; series mostly up to 28.7 µM
# Method in brief: as §1
# CP211 = assay: as above; settings: P. falciparum in erythrocytes, SYBR Green DNA, 72 h; series mostly up to 28.7 µM
# Method in brief: as §1
# CP215 = assay: as above; settings: P. falciparum in erythrocytes, SYBR Green DNA, 72 h; series mostly up to 28.7 µM
# Method in brief: as §1
# [2] = qHTS for identification of novel therapeutic agents for treatment of microphthalmiaassociated transcription factor (MiT) renal cell carcinoma (RCC) (AID 1963991; calls by dose curve; note: potency is the fitted concentration of half-maximal effect); settings: CellTiter-Glo, 48 h; for z-score: stronger effect = lower value
# Method in brief: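 Three TFE3-fusion RCC cell lines (UOK109, UOK124, UOK145), 500 cells/well, were exposed to the 1912-compound MIPE 4.0 library for 48 hours at 37 C. Viability was read by CellTiter-Glo luminescence, normalised to DMSO (100%) and empty wells (0%), with 11-concentration curve fits.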
# [3] = at 28.7 µM (top of the series), parasite line A
# [4] = at 28.7 µM (top of the series), parasite line B
# [5] = at 12.8 µM (top of the series), parasite line A
# [6] = at 12.8 µM (top of the series), parasite line B
# [7] = TFE3-RCC UOK109 viability, measured here: UOK109 Z-AUC
# [8] = TFE3-RCC viability, measured here: UOK124 Z-AUC
# [9] = TFE3-RCC viability, measured here: UOK145 Z-AUC
compound,measurement,setting,value
CCCNC(=O)NS(=O)(=O)c1ccc(Cl)cc1,"activity, negative = inhibition",[1]; [3],14.4% (inactive)
same,"activity, negative = inhibition",[1]; [4],10.3% (inactive)
same,outcome,3D7,inactive
same,Potency,7G8,inactive
same,outcome,AA1029,inactive
same,Potency,AS120,inactive
same,Potency,ATS189,inactive
same,outcome,ATS95,inactive
same,outcome,C2A,inactive
same,outcome,CP185,inactive
same,Potency,CP191,inactive
same,Potency,CP192,inactive
same,Potency,CP194,inactive
same,outcome,CP201,inactive
same,Potency,CP211,inactive
same,Potency,CP215,inactive
C[C@@H](O)[C@H]1C(=O)N2C(C(=O)O)=C(S[C@@H]3CN[C@H](C(=O)N(C)C)C3)[C@H](C)[C@H]12,"activity, negative = inhibition",[1]; [3],10.4% (inactive)
same,"activity, negative = inhibition",[1]; [4],13.7% (inactive)
same,outcome,3D7,inactive
same,Potency,7G8,inactive
same,outcome,AA1029,inactive
same,Potency,AS120,inactive
same,Potency,ATS189,inactive
same,outcome,ATS95,inactive
same,outcome,C2A,inactive
same,outcome,CP185,inactive
same,Potency,CP191,inactive
same,Potency,CP192,inactive
same,Potency,CP194,inactive
same,outcome,CP201,inactive
same,Potency,CP211,inactive
same,Potency,CP215,inactive
NC(N)=Nc1nc(CSCC/C(N)=N/S(N)(=O)=O)cs1,"activity, negative = inhibition",[1]; [3],-15% (inactive)
same,"activity, negative = inhibition",[1]; [4],4.88% (inactive)
same,outcome,3D7,inactive
same,Potency,7G8,inactive
same,outcome,AA1029,inactive
same,Potency,AS120,inactive
same,Potency,ATS189,inactive
same,outcome,ATS95,inactive
same,outcome,C2A,inactive
same,outcome,CP185,inactive
same,Potency,CP191,inactive
same,Potency,CP192,inactive
same,Potency,CP194,inactive
same,outcome,CP201,inactive
same,Potency,CP211,inactive
same,Potency,CP215,inactive
CCN(CC)C(=O)c1ccc(O)c(OC)c1,"activity, negative = inhibition",[1]; [5],6.06% (inactive)
same,"activity, negative = inhibition",[1]; [6],6.5% (inactive)
same,"activity, negative = inhibition",[1]; [3],14.7% (inactive)
same,"activity, negative = inhibition",[1]; [4],-14.5% (inactive)
same,outcome,3D7,inactive
same,Potency,7G8,inactive
same,outcome,AA1029,inactive
same,Potency,AS120,inactive
same,Potency,ATS189,inactive
same,outcome,ATS95,inactive
same,outcome,C2A,inactive
same,outcome,CP185,inactive
same,Potency,CP191,inactive
same,Potency,CP192,inactive
same,Potency,CP194,inactive
same,outcome,CP201,inactive
same,Potency,CP211,inactive
same,Potency,CP215,inactive
CC=CC(=O)N(CC)c1ccccc1C,z-score,[2]; [7],1.15
same,z-score,[2]; [8],0.231
same,z-score,[2]; [9],0.523
O=C1NCC2(CCN(CCc3ccccc3)CC2)O1,"activity, negative = inhibition",[1]; [3],12% (inactive)
same,"activity, negative = inhibition",[1]; [4],1.55% (inactive)
same,outcome,3D7,inactive
same,Potency,7G8,inactive
same,outcome,AA1029,inactive
same,Potency,AS120,inactive
same,Potency,ATS189,inactive
same,outcome,ATS95,inactive
same,outcome,C2A,inactive
same,outcome,CP185,inactive
same,Potency,CP191,inactive
same,Potency,CP192,inactive
same,Potency,CP194,inactive
same,outcome,CP201,inactive
same,Potency,CP211,inactive
same,Potency,CP215,inactive
CCCCC1C(=O)N(c2ccccc2)N(c2ccccc2)C1=O,Potency,7G8,inactive
CO[C@H]1C=CC=C(C)C(=O)NC2=CC(=O)C(NCCN(C)C)=C(C[C@@H](C)C[C@H](OC)[C@@H](O)[C@@H](C)C=C(C)[C@@H]1OC(N)=O)C2=O,Potency,"[2]; TFE3-RCC UOK109 viability, active = Z-AUC below -0.8 in all three lines",2640 nM (active)
same,z-score,[2]; [7],-1.45
same,z-score,[2]; [8],-3.65
same,z-score,[2]; [9],-1.68
CC(=O)CCCCn1c(=O)c2c(ncn2C)n(C)c1=O,"activity, negative = inhibition",[1]; [5],-2.51% (inactive)
same,"activity, negative = inhibition",[1]; [6],2.9% (inactive)
same,outcome,3D7,inactive
same,Potency,7G8,inactive
same,outcome,AA1029,inactive
same,Potency,AS120,inactive
same,Potency,ATS189,inactive
same,outcome,ATS95,inactive
same,outcome,C2A,inactive
same,outcome,CP185,inactive
same,Potency,CP191,inactive
same,Potency,CP192,inactive
same,Potency,CP194,inactive
same,outcome,CP201,inactive
same,Potency,CP211,inactive
same,Potency,CP215,inactive
OC[C@H]1O[C@@H](Oc2cc(O)cc(C=Cc3ccc(O)cc3)c2)[C@H](O)[C@@H](O)[C@H]1O,z-score,[2]; [7],0.664
same,z-score,[2]; [8],0.547
same,z-score,[2]; [9],1.48
CCOC(=O)O[C@]1(C(=O)OCCl)CC[C@@H]2[C@H]3CCC4=CC(=O)C=C[C@]4(C)[C@@H]3[C@@H](O)C[C@@]21C,z-score,[2]; [7],0.509
same,z-score,[2]; [8],0.837
same,z-score,[2]; [9],2.11
same,"activity, negative = inhibition",[1]; [3],-7.57% (inactive)
same,"activity, negative = inhibition",[1]; [4],4.48% (inactive)
same,outcome,3D7,inactive
same,outcome,AA1029,inactive
same,Potency,AS120,inactive
same,Potency,ATS189,inactive
same,outcome,ATS95,inactive
same,outcome,C2A,inactive
same,outcome,CP185,inactive
same,Potency,CP191,inactive
same,Potency,CP192,inactive
same,Potency,CP194,inactive
same,outcome,CP201,inactive
same,Potency,CP211,inactive

# Source: PubChem BioAssay (NCATS)
